Nrf2 activator: Nrf2 pathway activation; AID 624171; Potency, µM (highest dose often 46.1 µM), inactives show at the highest dose activation, actives largely listed as activators; 410,000 tested, 0.31% active; AREc32 ARE-luciferase reporter (MCF7-derived line), luminescence, 24 h; also: potency is read from the fitted curve at half-maximal effect; % of control where 0% means no effect; nearly all actives have a fitted effect of over 65% in size
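Luciferase luminescence (Steady-Glo, 30 min at room temperature) served as the read-out of ARE activation in AREc32 cells treated with compounds for 24 hr at 37 deg C.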
12-LOX inh: blocks human arachidonate 12S-lipoxygenase; purified 12hLO, xylenol orange hydroperoxide absorbance; P18054; Potency, µM (series often up to 108 µM), inactives show at the highest dose activity change, negative = inhibition, usual class: inhibitors; 580,000 tested, 1.1% active; also: potency is read from the fitted curve at half-maximal effect; % is scaled to controls: 0 for no effect and ±100 for the full control effect
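Purified human 12hLO at 150 nM in 25 mM Hepes, 0.01% Triton X-100, pH 7.0, preincubated 15 min at room temperature with compound. Reaction started with 40 uM arachidonic acid, 30 min at room temperature. Hydroperoxide measured by Fe-xylenol orange, 573/405 nm absorbance ratio.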
A549 viability: kills or reduces viability of A549 cells in Nrf2 counter-screen | AID 504648 | 390,000 tested, 0.16% active | A549 ARE-Fluc cells, CellTiter-Fluor viability, 18-24 h | Potency, µM (series often up to 46 µM), inactives show at the top dose activity change, negative = cytotoxicity, actives largely listed as inhibitors; also: potency is read from the fitted curve at half-maximal effect; % is scaled to controls: 0 for no effect and ±100 for the full control effect
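A549 ARE-Fluc cells in 5% FBS OPTI-MEM, 5000 cells/well, rested 2 h then exposed to compounds in concentration-response for 18-24 h at 37 °C. Viability by CellTiter-Fluor fluorescence (Ex 405/Em 525) after 30 min; luciferase luminescence (BugLite, 15 min, RT) read afterwards.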
ERG-DNA inh: blocks human ERG Ets domain binding to DNA; Potency, µM (top dose mostly 76.9 µM), for inactives: top-dose FP activity, negative = inhibition, usual class: inhibitors; P11308; AID 624246; 370,000 tested, 0.028% active; fluorescence polarization, His-ERG Ets domain / labelled DNA; active = well fitted inhibition curve with a large enough effect in the polarisation, with a control signal flat; inconclusive = small, poorly fitted or top-dose-only effect, or effect the other way, or a change in a side signal; inactive = no such curve, though single readings can be large or run the other way; the % refers to the polarisation;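 also: polarization taken with two DNA probes labelled with fluorescein and Texas red; potency is read from the fitted curve at half-maximal effect; % of control where 0% means no effect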
Target sequence (P11308 whole entry, looked up, the tested form may be a part): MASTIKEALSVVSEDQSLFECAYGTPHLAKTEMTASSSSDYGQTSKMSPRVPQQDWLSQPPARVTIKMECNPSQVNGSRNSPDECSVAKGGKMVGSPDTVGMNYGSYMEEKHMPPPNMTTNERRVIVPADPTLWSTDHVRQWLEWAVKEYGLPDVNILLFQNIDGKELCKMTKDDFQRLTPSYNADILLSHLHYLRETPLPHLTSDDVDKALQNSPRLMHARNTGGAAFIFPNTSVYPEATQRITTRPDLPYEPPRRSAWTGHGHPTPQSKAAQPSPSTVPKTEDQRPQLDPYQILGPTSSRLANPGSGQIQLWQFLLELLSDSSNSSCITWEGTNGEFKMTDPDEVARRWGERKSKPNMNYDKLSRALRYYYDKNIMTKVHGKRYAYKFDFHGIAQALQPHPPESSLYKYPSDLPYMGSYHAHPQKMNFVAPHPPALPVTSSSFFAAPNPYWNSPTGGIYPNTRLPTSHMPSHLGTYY
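His-tagged ERG Ets domain (1 uM in the protein solution; 300mM KCl, 50mM Tris-HCl, 1mM EDTA, 1mM DTT, pH 7.5) received compound, then a probe mix of 5 nM fluorescein-DNA and 100nM Texas-615-DNA. Fluorescence polarization was read for both dyes.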
Nrf2 inh: blocks Nrf2 signaling | A549 ARE-Fluc reporter, luciferase luminescence, 18-24 h | Potency, µM (series often up to 46 µM), without a hit: at the highest dose activity change, negative = inhibition, hits mostly inhibitors | 360,000 tested, 2.1% active; also: potency is read from the fitted curve at half-maximal effect; % is scaled to controls: 0 for no effect and ±100 for the full control effect; nearly all actives have a fitted effect of over 60% in size
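Nrf2 activity is the BugLite luminescence, read 15 min after reagent at room temperature, following CellTiter-Fluor cytotoxicity readout (30 min, 37C). Compound titrations were applied for 18-24 h to 5000 A549 ARE_Fluc cells/well in 5% FBS OPTI-MEM.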
LDHA block: blocks human lactate dehydrogenase A | 480,000 tested, 0.15% active | activity change, % (values are at about 110 or 230 µM) | P00338 | purified LDHA, NADH/diaphorase-resazurin fluorescence; hits give low values; in the data active = activity change below about -30%; inconclusive = mostly about -25% to -30%;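 also: plate controls were DMSO wells for no effect and wells without enzyme for full effect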
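Human LDH5 at 2 nM final in Tris HCl pH 7.4 with 0.06 mM NADH and 0.2 mM pyruvate, reacted 5 minutes at room temperature. Remaining NADH coupled via diaphorase/resazurin; resorufin fluorescence read at 0 and 20 minutes, normalized to enzyme-free and DMSO wells.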
Active calls of the source: *; u = inconclusive; x = no result shown; ! = a repeat was not active; [ ] = dose if it differs, or a comment. Shown are actives, neighbours in structure and some others; about 2.7% of the full set was active somewhere. Unless noted, calls follow the shape of the dose curve; as a rule, active = well fitted curve in the direction sought with a large enough effect; inconclusive = small, poorly fitted or top-dose-only effect, or another doubt; inactive = no such curve, though single readings can be large; an effect the other way counts as inactive or inconclusive.

SMILES	Nrf2 activator	12-LOX inh	A549 viability	ERG-DNA inh	Nrf2 inh	LDHA block
COC(=O)Cc1c(C)c2ccc(O)cc2oc1=O	x	-16.8%	x	x	x	-30.5*
Clc1cccc(CSc2nc(CN3CCOCC3)nc3ccccc23)c1	x	4.5%	x	x	x	-10.4
Cc1ccc2ncnc(Nc3ccc(C)c(C)c3)c2c1	3.0%	20.4%	-1.1%	-4.9%	14.6µM*	-2.3
O=C1NC(=Nc2ccc(Cl)cc2)/C(=C/c2ccco2)S1	u	25.1µM*	-15.1%	6.6%	-1.7%	-5.3
CCOc1ccc(C(C)=O)cc1COc1ccc(C#N)cc1OC	x	10.8%	x	x	x	-0.8
COc1ccc(N(Cc2ccccc2)C(=O)CSc2nnc(Cn3nnc4ccccc43)o2)cc1	3.1%	3.4%	-20.6%	1.3%	u	-4.6
CNC(=S)NNC(=O)c1csc(C)c1	x	2.7%	x	x	x	0.9
Cc1ccc(C)c(N2CCN(C(=O)c3ccc(CS(=O)Cc4ccc(Cl)cc4)o3)CC2)c1 (stereo not drawn)	0.2%	2.3%	u	-7.9%	20.6µM*	0.5
O=C(COC(=O)c1ccc2ccccc2n1)Nc1ccc(F)c(F)c1	x	-27.4%	x	x	x	4.9
COCCCn1c(Cc2c(F)cccc2Cl)n[nH]c1=S	x	u	x	x	x	-1.5
CC(OC(=O)c1cc(-c2ccc(F)cc2)nc2ccccc12)C(N)=O (stereo not drawn)	x	u	x	x	x	3.9
Cc1cccc(NS(=O)(=O)c2ccc3c(c2)[C@H]2C=CC[C@H]2[C@@H](c2ccc(F)cc2)N3)c1	1.0%	u	-15.1%	4.1%	18.4µM*	4.0
CCN(CC)CCC(c1ccc2c(c1)OCO2)c1c(OC)cc(OC)c2c(C)cc(=O)oc12 (stereo not drawn)	x	x	-26.1%	x	8.5%	x
O=C1c2cc(F)ccc2-n2c1nc1ccccc1c2=O	2.7%	0.0%	11.6µM*	3.2%	6.51µM*	25.5
CC(=O)C1=C(C)OC(N)=C(C#N)C1c1cccc([N+](=O)[O-])c1 (stereo not drawn)	3.6%	-18.4%	5.4%	-9.5%	-24.3%	23.4
Cc1ccc(C)c(S(=O)(=O)NCc2ccc(C(=O)N3CCC(Cc4ccccc4)CC3)cc2)c1	2.1%	-5.7%	-10.6%[1.84 µM]	0.9%	16.4µM*	0.9
Cc1ccccc1NC(=O)c1ncoc1-c1cccs1	x	22.3%	x	x	x	3.9
O=C1NC2(CCCCC2)NN1c1ccc(Br)cc1	x	u	x	x	x	-0.2
COc1ccc(CCNC(=O)c2ccc(Cl)c(S(=O)(=O)N3CCCC3)c2)cc1	-0.7%	139.6%	-5.1%	9.3%	16.4µM*	0.9
O=Cc1cc2ccc(Br)cc2[nH]1	x	-24.3%	x	x	x	2.4
COc1ccc(C2C(C#N)=C(N)Oc3cc4c(cc32)OCO4)cc1 (stereo not drawn)	0.0%	12.6µM*	u	x	u	6.3
CCn1c(=O)sc2cc(NS(=O)(=O)c3ccc(F)c(C)c3)ccc21	13.9%	-9.7%	-3.0%	0.6%	18.4µM*	-2.3
CSc1nc2c([nH]1)c(=S)n(C)c(=O)n2C	4.7%	-10.3%	-8.6%	-0.2%	0.1%	4.6
N#Cc1ccc(-c2csc(NNC(=O)c3ccc(Br)cc3)n2)cc1	-0.7%	96.9%	u	-10.7%	x	-7.9
CCc1ccc(NC(=S)/N=C(\N)Nc2nc(C)c3cc(CC)ccc3n2)cc1	-0.2%[9.22 µM]	35.5µM*	-17.1%	-3.3%	-16.0%	-2.3
O=C(Nc1cccc2ncccc12)c1ccc2ccccc2c1	x	11.2µM*	x	x	x	-14.8
Cc1ccc(NC(=S)NC(=O)c2ccccc2)cc1NC(=S)NC(=O)c1ccccc1	-1.1%	3.98µM*	-12.6%	13.7%	u	-0.4
O=C1CCCN1CCCNCC(=O)N1c2ccccc2Sc2ccccc21	4.1%	-51.9%	5.4%	18.0%	5.1%	-41.1*
COc1ccc(C(=O)NC(=S)Nc2ccc(Cl)c(C(=O)O)c2)cc1	0.1%	7.08µM*	2.6%	14.2%	u	-5.1

Compound activity from PubChem BioAssay.
